Inconclusive results are not listed. Entries that show only a call come without a potency. Calls of active or inactive are those of the source. Calls come from the whole dose curve; as a rule, active = well fitted inhibition curve with a large enough effect; inconclusive = small, poorly fitted or top-dose-only effect; inactive = flat fitted curve, though single readings scatter.
Tests used:
Experiment in all cases: qHTS profiling for inhibitors of Plasmodium falciparum proliferation (AID 504749); note: nearly all actives have a fitted effect of over 60% in size
Details in all cases: P. falciparum in erythrocytes, SYBR Green DNA, 72 h; series mostly up to 28.7 µM
ATS95 = tested on: ATS95
Procedure, shortened: (§1)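 Each compound contacts P. falciparum-infected red blood cells for 72 h at 37 C; lysis buffer (Tris, EDTA, saponin, Triton X, SYBR Green I) is added and fluorescence measured next morning; values normalized to controls.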

C2A = tested on: C2A
Procedure, shortened: as §1

CP215 = tested on: CP215
Procedure, shortened: as §1

CP217 = tested on: CP217
Procedure, shortened: as §1

CP237 = tested on: CP237
Procedure, shortened: as §1

CP238 = tested on: CP238
Procedure, shortened: as §1

CP250 = tested on: CP250
Procedure, shortened: as §1

CP252 = tested on: CP252
Procedure, shortened: as §1

CP256 = tested on: CP256
Procedure, shortened: as §1

CP262 = tested on: CP262
Procedure, shortened: as §1

CP266 = tested on: CP266
Procedure, shortened: as §1

CP268 = tested on: CP268
Procedure, shortened: as §1

CP269 = tested on: CP269
Procedure, shortened: as §1

CP305 = tested on: CP305
Procedure, shortened: as §1

CP325 = tested on: CP325
Procedure, shortened: as §1

CP329 = tested on: CP329
Procedure, shortened: as §1

CP335 = tested on: CP335
Procedure, shortened: as §1

Dd2 = tested on: Dd2
Procedure, shortened: as §1

PAD = tested on: PAD
Procedure, shortened: as §1

SC27B = tested on: SC27B
Procedure, shortened: as §1
Potency is the fitted concentration of half-maximal effect.

Compound | Potency (ATS95) | Potency (C2A) | Potency (CP215) | Potency (CP217) | Potency (CP237) | Potency (CP238) | Potency (CP250) | Potency (CP252) | Potency (CP256) | Potency (CP262) | Potency (CP266) | Potency (CP268) | Potency (CP269) | Potency (CP305) | Potency (CP325) | Potency (CP329) | Potency (CP335) | Potency (Dd2) | Potency (PAD) | Potency (SC27B)
O=C(CC1NCCC[C@H]1O)Cn1cnc2cc(Br)c(Cl)cc2c1=O (stereo not given in full) | 2 µM (active) | 3.16 µM (active) | 3.79 µM (active) | 3.16 µM (active) | 3.55 µM (active) | 3.98 µM (active) | 2.82 µM (active) | 1.12 µM (active) | 3.16 µM (active) | inactive | 3.79 µM (active) | 3.38 µM (active) | 2.69 µM (active) | 3.38 µM (active) | 3.38 µM (active) | 3.38 µM (active) | 0.601 µM (active) | 0.708 µM (active) | 2.24 µM (active) | 11.2 µM (active)
CCCCC(=O)N(Cc1ccc(-c2ccccc2-c2nn[nH]n2)cc1)C(C(=O)O)C(C)C (stereo not given) | inactive | inactive | inactive | inactive | inactive | inactive | inactive | inactive | inactive | inactive | inactive | inactive | inactive | inactive | inactive | inactive | 6.01 µM (active) | inactive | inactive | inactive

— PubChem BioAssay (NCATS)
